# Data from PubChem BioAssay AID2472 (National Center for Advancing Translational Sciences (NCATS), 2010).
# In all, about 290,000 compounds went through this assay and about 2,000 (0.69%) were called active. No stated cut-off is given here; in the data, active means activity change below about -30%; inactive means the rest, inconclusive results apart. Shown is part of a subset that was picked to be rich in actives.
# Assay: qHTS Assay for Inhibitors of Fructose-1,6-bisphosphate Aldolase from Giardia Lamblia: Coupling assay counterscreen
# Details: coupling enzyme system counterscreen, AmpLite Red fluorescence; at 58.2 µM (top of the series)
# Outline: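 Counterscreen of the coupled detection system alone, without aldolase: glyceraldehyde-3-phosphate coupling enzymes plus AmpLite Red readout. Compounds at 57.5 uM final, 10 min RT preincubation, 20 min RT reaction, fluorescence 525/598 nm.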
# On the % scale 0 is the no-effect control and ±100 the full control effect.
row,SMILES,"activity change, negative = inhibition"
1,CCCCC/C=C\C/C=C\C/C=C\CCCCC(=O)NCC(=O)O,4.26% (inactive)
2,CCCN1CCC(=O)N(C(CSc2ccc(C)cc2)Cc2ccccc2)CC1 (configuration not stated),2.31% (inactive)
3,CCCCn1c(SCC(=O)NCC2CCCO2)nc2ccc(N3CCOCC3)cc2c1=O (configuration not stated),-43.6% (active)
4,Cc1ccc(C(=O)N(CC(=O)NC2CCCC2)c2ccc(F)cc2)s1,-3.12% (inactive)
5,Cc1cccnc1NC(=O)CSc1nnc(COc2ccc(C(C)C)cc2)n1C,-3.92% (inactive)
6,C=CCn1cc(Cl)cc(C(=O)Nc2ccccc2)c1=O,0.816% (inactive)
7,CN(Cc1ccc(F)cc1Cl)S(=O)(=O)c1cccs1,-12.4% (inactive)
8,Cc1ccc(CSCCNC(=O)CN(c2ccc(F)cc2)S(C)(=O)=O)cc1,-1.38% (inactive)
9,CN(CCC(=O)Nc1cc(S(=O)(=O)N(C)C)ccc1Cl)CC(=O)Nc1ccc(F)cc1,0.642% (inactive)
10,Cc1ccc(-c2ccc(/C=N/NC(=O)CN3CCOCC3)o2)cc1[N+](=O)[O-],-44% (active)
11,COc1cc(OC)c2c(c1C(CCN1CCCCC1)c1ccc(N(C)C)cc1)OC(=O)CC2c1ccc(N(C)C)cc1 (configuration not stated),0.0898% (inactive)
12,CC(C)(C)OC(=O)NCCCC1=CC2=CC(=O)C(C)(OC(=O)c3ccco3)C(=O)C2=CO1 (configuration not stated),-0.316% (inactive)
13,CCCC(=O)N1CCC(CCC(=O)NC2CC2)CC1,0.0768% (inactive)
14,C=CCOc1ccccc1/C=N/NC(=O)Cc1ccccc1,3.68% (inactive)
15,Oc1c(C=Nc2cccc3nsnc23)ccc2ccccc12,-48.9% (active)
16,CCOC(=O)c1ccccc1CN1C(=O)c2ccccc2S1(=O)=O,-1.95% (inactive)
17,Cc1ccc(OCc2nnc(SC3CCc4ccccc4C3=O)n2C)cc1 (configuration not stated),-79.8% (active)
18,COc1ccc(S(=O)(=O)N2CCCC(C(=O)NCCCn3ccnc3)C2)cc1OC (configuration not stated),-2.16% (inactive)
19,CC(C)CNC(=S)NC(=O)c1ccc(Cl)cc1,-5.21% (inactive)
20,CC(C)(C)c1ccc(C(=O)NCCn2c(N)c(C#N)c3nc4ccccc4nc32)cc1,-0.974% (inactive)
21,CC(=O)Nc1ccc(NC(=O)C2CCCN(S(=O)(=O)c3ccc(Cl)cc3)C2)cc1 (configuration not stated),1.51% (inactive)
22,COc1cccc(-c2cc(NCCc3c[nH]c4ccc(OC)cc34)ncn2)c1,-31% (active)
23,C=C1/C(=C\C=C2\CCCC3(C)C2CCC3C(C)/C=C/C(O)C2CC2)CC(O)CC1O (configuration not stated),-0.462% (inactive)
24,CC(C)(c1ccccc1)c1ccc(OCCN2CCCC2)cc1,1.45% (inactive)
25,COCCNC(=O)c1ccc(Cn2c(SCC(=O)NCC3CCCO3)nc3ccc(Br)cc3c2=O)cc1 (configuration not stated),0.29% (inactive)
26,CC(C)N(C(=O)c1ccc(-c2ccccc2F)cc1)C(C)C,-0.0112% (inactive)

row,SMILES,"activity change, negative = inhibition"
1,Cc1ccc(-c2c3c(=O)n(C)c(=O)n(C)c3cn2-c2ccccc2O)cc1,-32% (active)
2,C=CC1=C2C=C(C3CC3)N(C(CO)CO)C=C2C(=O)C(C)(OC(=O)c2ccco2)C1=O (configuration not stated),-18.7% (inactive)
3,C=CCn1c(CNC(=O)c2ccco2)nnc1SCC(=O)c1ccc(OC)cc1,1.42% (inactive)
4,Cc1cc(CNC(=O)C2CCC(=O)N(CCc3ccc(Cl)cc3)C2)no1 (configuration not stated),2.61% (inactive)
5,COc1cccc(CN(C)C(=O)CC23CC4CC(CC(C4)C2)C3)c1OC,-1.24% (inactive)
6,CC(C)CCC(C)NC(=O)c1ccc2nccnc2c1 (configuration not stated),2.87% (inactive)
7,Cc1ccc(-c2ccnc3[nH]n(-c4ccccc4)c(=O)c23)cc1,2.09% (inactive)
8,O=C(O)c1cc(S(=O)(=O)NC2CCCc3ccccc32)ccc1O (configuration not stated),20.1% (inactive)
9,O=C1c2ccccc2C(=O)N1c1cccc2ccccc12,2.72% (inactive)
10,N#CC1=C(N)Oc2[nH]c(=S)[nH]c(=O)c2C12C(=O)Nc1ccccc12 (configuration not stated),-33.1% (active)
11,CCOC(=O)c1cc2occc2n1CC(=O)N1CCN(C(=O)c2ccco2)CC1,2.42% (inactive)
12,Cc1cc(C)c(C2C3=C(Nc4c2c(C)nn4-c2ccccn2)c2ccccc2C3=O)c(C)c1 (configuration not stated),-0.679% (inactive)
13,Cc1ccc(OCc2nc3ccccc3n2C)cc1,-0.274% (inactive)
14,COc1ccc(S(=O)(=O)Nc2c(C)n(C)n(-c3ccccc3)c2=O)cc1,0.385% (inactive)
15,COc1ccccc1S(=O)(=O)c1c(C)cc(C)[nH]c1=O,0.55% (inactive)
16,Cc1cccc(C(=O)Nc2nnc(S(=O)(=O)N3CCCCCC3)s2)c1,-16.7% (inactive)
17,COc1ccc(CC(=O)NCC(=O)N/N=C/c2cc(Br)ccc2OC)cc1,-33.8% (active)
18,COc1cccc(CNC(=O)CCC2CCCN(Cc3ccc(OC(F)F)cc3)C2)c1 (configuration not stated),5.02% (inactive)
19,O=C(N/N=C/c1c(Cl)[nH]c2ccccc12)c1sc2ccccc2c1Cl,-8.68% (inactive)
20,Oc1cc(O)c2c(c1)OC(c1ccc(O)c(O)c1)C(O)C2 (configuration not stated),-34.5% (active)
21,O=C(CN1C(=O)c2ccccc2C1=O)NCc1ccc(C(=O)O)cc1,0.209% (inactive)
22,CC(C)Cn1c(N)c(C(=O)NCc2cccs2)c2nc3ccccc3nc21,-45.5% (active)
23,Cc1ccc(/C=C(\C#N)C(=O)Nc2cccc3ncccc23)o1,-39% (active)
24,CC1(OC(=O)C2CCCC2)C(=O)C=C2C=C(c3ccc(C#N)cc3)OC=C2C1=O (configuration not stated),-0.443% (inactive)
25,CC(=O)NC1CCN(CC(=O)Nc2nccs2)CC1,-1.15% (inactive)
26,COC(=O)[C@@]1(Cc2ccc(F)cc2)[C@H]2c3cc(C(=O)N4CCCC4)n(C[C@H](O)CO)c3C[C@H]2CN1C(=O)c1ccccc1,4.89% (inactive)
